These results are taken from ChEMBL document CHEMBL3988442, “University of Dundee, Small-Polar-MMV Screening Library” (2021).

The target in this experiment is AMP-activated protein kinase, AMPK (Homo sapiens) (UniProt P54646+O43741+P54619+Q9UGJ0+Q9Y478+Q13131+Q9UGI9). Description: AMP-dependent Kinase enzyme assay. An in vitro enzyme assay that detects ADP turnover that is directly proportional to AMPK activity. This uses naive AMPK that is activated during the assay with MK-8722. Type of experiment: functional. Also noted: scale not given: direction of the effect not stated beside the values. To be noted: 30 µM.
With `Cc1ccc(-c2cc(C(=O)N(C)Cc3noc4c3CCCC4)[nH]n2)o1`, the Percent Effect was determined as 4.24%.
The same measure for `CCn1cc(C(=O)NCCN2CCCc3ccccc32)c(C)n1`: 7.97%; for `CC1CN(CC(=O)NCCc2ccccc2)CCN1c1nccs1` (stereo not given): 25.7%.
As to `CCc1ccc2nc(C)cc(C(=O)NC3CCCCNC3=O)c2c1` (stereo not given), the Percent Effect is -6.44%.
Regarding `COc1ccccc1CC(C)CC(=O)N(C)Cc1cc(C)on1` (stereo not given), the Percent Effect is 3.99%.
Take `COc1cc(C)c(S(=O)(=O)CC(=O)N(C)C2CC2)cc1OC`: the Percent Effect came to 2.73%.
Regarding `CNc1cc2c(nn1)CCN(C(=O)c1ccc(-n3cccn3)nc1)C2`, the Percent Effect was -15.7%.
Take `CCNC(=O)C1CCN(Cc2ccc(C(=O)Nc3cnns3)cc2)C1` (stereo not given): the Percent Effect was 1.07%.
In the case of `COc1cc(CN2CCC(COCc3ccccc3)CC2)cc(OC)c1`, the Percent Effect came to 0.75%.
The value for `CCc1ccc(N2CCC(NS(=O)(=O)N(CC)CC)CC2)cc1` was 1.78%; that for `CC(C)(CNC(=O)c1ccco1)NC(=O)OC(C)(C)C` was -6.6%.
The value for `N#Cc1cccnc1N1CCC(Nc2ccccc2)C1` (stereo not given) was 4.61%; that for `Cn1ccnc1CNC(=O)c1cncc(C2CCNCC2)n1` was 1.13%; that for `O=C(c1ccncc1)N1CCCC(C2=Nc3ccccc3S(=O)(=O)N2)C1` (stereo not given) was 8.81%.
`Cn1cnnc1C1CCN(c2nc3ccccc3o2)CC1`: the Percent Effect stood at 1.68%.
Consider `CCc1nc(C)c(CN2CCOC(Cc3cccc4ccccc34)C2)[nH]1` (stereo not given), for which the Percent Effect is -0.756%.
The same measure for `Cn1cc(NC(=O)Cc2ccccc2Br)cc1C(N)=O`: 3.12%.
`CCN(CC(=O)NC(C)(C)C)Cc1cccc2c1OCCO2`: the Percent Effect is -0.533%.
In the case of `CCC(=O)NC1CCCN(c2cncc(OCc3ccccc3)n2)C1` (stereo not given), the Percent Effect worked out at 5.23%.
The value for `COc1ccc(CCN(C)C(=O)CN2C(=O)OC[C@@H]2C(C)C)cc1OC` was 4.03%; that for `CN(C)c1cccc(C(=O)Nc2ccn(CCc3ccncc3)n2)c1` was 12.1%; that for `O=C(CCC1CCCO1)NCCCO` (stereo not given) was -4.81%.
As for `Cc1nn(C)c(C)c1S(=O)(=O)NCC1(C(N)=O)CCOCC1`, the Percent Effect is 0.589%.
For the compound `CC(C)n1ccnc1CNC(=O)c1cccc(CCC(C)(C)O)c1`, the Percent Effect is 6.45%.
Turning to `CC1(C(N)=O)CN(S(=O)(=O)c2cccc(F)c2)CCO1` (stereo not given), the Percent Effect stood at 3.77%.
The value for `CCc1cc(NCCCNS(C)(=O)=O)nc(-c2ccncc2)n1` was -3.23%; that for `CC(C)C(C(=O)N(C)C)c1cccc(Cl)c1` (stereo not given) was 6.38%; that for `COC(=O)c1ccc(NC(=O)CCNCc2ccco2)cc1` was 2.04%.
The value for `Cc1nn(C)c2nc(N3CCCCC3c3nccs3)sc12` (stereo not given) was 5.6%; that for `CSc1nccc(N2CCC3(CCCN(Cc4cccc(C)c4)C3)C2)n1` (stereo not given) was 5.62%.
`CN(C(=O)c1ccc(C#N)cc1)c1nnc(C2CCOC2)s1` (stereo not given): the Percent Effect stood at 11.3%.
In the case of `COCc1ccccc1C(=O)OCc1noc(C)n1`, the Percent Effect was 6.88%.
As for `Cc1ccc(-c2cc(C(=O)N(C)Cc3noc4c3CCCC4)[nH]n2)s1`, the Percent Effect is -10.3%.
The same measure for `O=C(c1cnnn1-c1ccccc1)N1CCCC(c2ccn[nH]2)C1` (stereo not given): -5.43%; for `Fc1cccc(CN2CCC[C@H](Cn3nnc(-c4ccccn4)n3)C2)c1`: 9.12%; for `CCN(CC(=O)NC)C(=O)c1csc(Cc2ccccc2)n1`: -5.87%.
For the compound `C=C(C)CN(CC)C(=O)CN1CCCC1C(=O)N(C)C` (stereo not given), the Percent Effect amounted to 3.77%.
As to `O=C(NCC1CCOC1)c1cc(-c2ccc(Cl)cc2)n[nH]1` (stereo not given), the Percent Effect came out at 1%.
`Cc1cnn(C2CN(c3ccccc3S(=O)(=O)C(F)(F)F)C2)c1`: the Percent Effect came to 9.6%.
For the compound `O=C(Nc1ccncc1)NC1CCN(c2ccccc2OC(F)F)C1` (stereo not given), the Percent Effect was -0.97%.
